Results filed as inconclusive are left out. Active and inactive are the calls of the source. Unless noted, calls follow the shape of the full dose curve.
Assays:
[1] = Nuclear factor erythroid 2-related factor 2/antioxidant responsive element (Nrf2/ARE) small molecule agonists: qHTS cell viability counter screen in human keratinocytes (AID 1919968; active = well fitted curve in the direction sought with a large enough effect in the repeat runs; an effect the other way counts as inactive or inconclusive; also: nearly all actives have a fitted effect of over 55% in size; also: potency is read from the fitted curve at half-maximal effect)
Method in brief: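 Fluorescence read-out from CellTiter-Fluor after 1 h at 37 C. Wells held HaCaT-derived ARE-luciferase reporter cells (1,500/well) treated 23 h with DMSO-dissolved compounds. Run in the same wells as the luciferase agonist read.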

[2] = Nuclear factor erythroid 2-related factor 2/antioxidant responsive element (Nrf2/ARE) small molecule agonists: luciferase reporter gene qHTS assay in human keratinocytes (AID 1919969); also: nearly all actives have a fitted effect of over 35% in size; also: potency is read from the fitted curve at half-maximal effect
[3] = target: KiSS-1 receptor (Homo sapiens) (UniProt Q969F8); experiment: Human kisspeptin (KISS1R) small molecule agonists, calcium flux assay in KISS1R-HEK293 cells (AID 1920064; active = well fitted curve in the direction sought with a large enough effect in the repeat runs; an effect the other way counts as inactive or inconclusive)
Method in brief: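 Calcium flux read-out: kinetic fluorescence at Ex/Em=480/540, 1 s intervals over 3 min, after pin-tool compound addition to dye-loaded KISS1R-HEK293 cells. Fifteen concentrations, triplicates.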

[4] = G protein-coupled receptor (GPCR) small molecule agonists, calcium flux assay: HEK293 wild type cell line counter screen (AID 1920065)
Method in brief: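 Agonist mode; 18 h seeding at 37 C, 1 h dye load at 37 C; compounds pinned from DMSO, ATP as positive control; kinetic fluorescence 480/540 nm, 3 min, 1 s reads; 15 concentrations, triplicate.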

[5] = p53 small molecule agonists, cell-based qHTS assay with human liver microsomes (AID 1963577)
Method in brief: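 Fluorescence of the beta-lactamase reporter in p53RE-bla cells, detected with LiveBLAzer substrate (2 h, room temperature, dark), served as the read-out after 16 h compound exposure at 37 C with human liver microsomes and NADPH, each 0.5 mg/mL final.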

[6] = p53 small molecule agonists, cell-based qHTS assay with rat liver microsomes (AID 1963578)
Method in brief: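 Cells carrying a p53 response element–beta-lactamase reporter were plated and rested 5 h, then dosed with compound in DMSO plus rat liver microsomes and NADPH, each at 0.5 mg/mL final. After 16 h at 37 C, LiveBLAzer substrate was added for 2 h.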

[7] = p53 small molecule agonists, cell-based qHTS assay with human liver microsomes: qHTS cell viability counter screen (AID 1963579); also: nearly all actives have a fitted effect of over 45% in size
Method in brief: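 Cytotoxicity counter screen: p53RE-bla, 4,000 cells/well; 5 h settle, 37 C/5% CO2; cpd + HLM 0.5 mg/mL + NADPH 0.5 mg/mL (final); 16 h, 37 C; CellTiter-Glo, 30 min RT, luminescence.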

[8] = p53 small molecule agonists, cell-based qHTS assay with rat liver microsomes: qHTS cell viability counter screen (AID 1963580); also: nearly all actives have a fitted effect of over 45% in size; also: potency is read from the fitted curve at half-maximal effect
Method in brief: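 Rat liver microsome (0.5 mg/mL final) and NADPH (0.5 mg/mL final) co-incubation with compounds for 16 h at 37 C on HCT-116 p53RE-bla cells; cytotoxicity taken from intracellular ATP luminescence.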

[9] = target: 5-hydroxytryptamine receptor 2A (Homo sapiens) (UniProt P28223); experiment: 5-hydroxytryptamine receptor 2A (HTR2A) small molecule antagonists, cell-based qHTS assay (AID 1963586); also: nearly all actives have a fitted effect of over 45% in size; also: potency is read from the fitted curve at half-maximal effect
Method in brief: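 CHO cells stably expressing human HTR2A were plated for 18 h at 37 C, then loaded with calcium dye for 1 h. Compounds were preincubated 5 min at room temperature before DOI (4 nM solution) was added. Kinetic fluorescence was read for 3 min.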

[10] = target: 5-hydroxytryptamine receptor 2A (Homo sapiens) (UniProt P28223); experiment: 5-hydroxytryptamine receptor 2A (HTR2A) small molecule agonists, cell-based qHTS assay (AID 1963587); also: nearly all actives have a fitted effect of over 30% in size; also: potency is read from the fitted curve at half-maximal effect
Method in brief: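 Kinetic calcium-flux fluorescence (2 min, 1 sec intervals) after compound addition in agonist mode. HTR2A-CHO cells were cultured 18 h, then dye-loaded 1 h at 37 C.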

[11] = target: Muscarinic acetylcholine receptor M1 (Homo sapiens) (UniProt P11229); experiment: Cholinergic receptor muscarinic 1 (CHRM1) small molecule antagonists, cell-based qHTS assay (AID 1963588); also: nearly all actives have a fitted effect of over 40% in size; also: potency is read from the fitted curve at half-maximal effect
Method in brief: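 Compounds were tested at 15 concentrations in three independent runs. Dye-loaded CHRM1-CHO cells were exposed 5 min at room temperature before stimulation by acetylcholine added at 50nM. Intracellular calcium was read kinetically on FDSS for 3 min.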

[12] = target: Muscarinic acetylcholine receptor M1 (Homo sapiens) (UniProt P11229); experiment: Cholinergic receptor muscarinic 1 (CHRM1) small molecule agonists, cell-based qHTS assay (AID 1963589); also: nearly all actives have a fitted effect of over 35% in size
Method in brief: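 Calcium flux read-out: kinetic fluorescence at 1 sec intervals after pin-tool compound addition to dye-loaded CHRM1-CHO cells (human M1). Agonist mode; 15 concentrations tested in triplicate independent runs.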

[13] = cAMP Responsive Elements (CRE) small molecule agonists, cell-based qHTS assay (AID 1963590)
Method in brief: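 Beta-lactamase reporter readout: LiveBLAzer B/G FRET substrate, 2 h at room temperature, added after 3 h compound treatment of CRE-bla HEK 293T cells at 37 C/5% CO2.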

[14] = cAMP Responsive Elements (CRE) small molecule antagonists, cell-based qHTS assay (AID 1963591; active = well fitted inhibition curve with a large enough effect in the signal ratio in the repeat runs, not every such curve was filed as active; the % refers to the signal ratio)
Method in brief: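 HEK293T CRE-bla; 18 h preincubation; compound pin-transfer; NKH477 0.25 uM final, 3 h, 37 C; LiveBLAzer FRET substrate 2 h RT.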

[15] = target: Beta-2 adrenergic receptor (Homo sapiens) (UniProt P07550); experiment: Adrenergic beta2 receptor (ADRB2) small molecule antagonists, cell-based qHTS assay (AID 1963592); also: nearly all actives have a fitted effect of over 50% in size; also: potency is read from the fitted curve at half-maximal effect
Method in brief: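 Assay format: CHO-ADRB2 cells, 18-20hr seeding at 37C/5% CO2, then compound plus 1nM isoproterenol agonist mix for 0.5hr RT. Homogeneous time-resolved fluorescence cAMP detection after 1hr, expressed as 665/615 nm ratio.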

[16] = target: D(2) dopamine receptor (Homo sapiens) (UniProt P14416); experiment: Dopamine D2 receptor (DRD2) small molecule agonists, cell-based qHTS assay (AID 1963594); also: nearly all actives have a fitted effect of over 35% in size
Method in brief: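 cAMP accumulation in DRD2-HEK293 cells measured by HTRF after 1 h detection; compounds added 10 min before NKH477 (200nM […]) forskolin-analogue stimulation, 30 min at room temperature, with Ro20-1724 present at 0.1 mM final.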

[17] = target: D(2) dopamine receptor (Homo sapiens) (UniProt P14416); experiment: Dopamine D2 receptor (DRD2) small molecule antagonists, cell-based qHTS assay (AID 1963595; active = well fitted inhibition curve with a large enough effect in the signal ratio in the repeat runs, with a control signal flat; the % refers to the signal ratio; also: potency is read from the fitted curve at half-maximal effect)
Method in brief: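 HEK293 cells stably expressing DRD2, preincubated with 0.1 mM Ro20-1724 and compounds 10 min, were stimulated with 200 nM NKH477 plus 12 nM quinpirole for 30 min at room temperature; cAMP measured by HTRF (665/620 nm).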

[18] = p53 small molecule agonists, cell-based qHTS assay (AID 1963582; active = well fitted activation curve with a large enough effect in the signal ratio in the repeat runs, not every such curve was filed as active; the % refers to the signal ratio)
Method in brief: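 Fluorescence intensity read-out of a beta-lactamase reporter under a p53 response element. Cells were exposed to DMSO-dissolved compounds for 16 h at 37 C, then developed with FRET substrate for 2 h at RT.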

[19] = target: Beta-2 adrenergic receptor (Homo sapiens) (UniProt P07550); experiment: Adrenergic beta2 receptor (ADRB2) small molecule agonists, cell-based qHTS assay (AID 1963593);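 also: CHO cells stably overexpressing human ADRB2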
Method in brief: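 CHO cells stably over-expressing ADRB2 were plated overnight at 37C, then dosed with compounds plus a stimulation mix containing 100uM IBMX and 25uM Ro-20-1724 for 0.5hr at room temperature. cAMP was measured by HTRF competition, 1hr.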

[20] = p53 small molecule agonists, cell-based qHTS assay: qHTS cell viability counter screen (AID 1963581); also: nearly all actives have a fitted effect of over 45% in size
Method in brief: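 Cytotoxicity read-out: ATP-based luminescence (CellTiter-Glo, 30 min RT) measured in the same wells as the p53 reporter assay, HCT-116 p53RE-bla cells, 16 h compound exposure at 37 C.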

Measured: Potency

Chain of KiSS-1 receptor (Homo sapiens) (Q969F8 whole entry, looked up): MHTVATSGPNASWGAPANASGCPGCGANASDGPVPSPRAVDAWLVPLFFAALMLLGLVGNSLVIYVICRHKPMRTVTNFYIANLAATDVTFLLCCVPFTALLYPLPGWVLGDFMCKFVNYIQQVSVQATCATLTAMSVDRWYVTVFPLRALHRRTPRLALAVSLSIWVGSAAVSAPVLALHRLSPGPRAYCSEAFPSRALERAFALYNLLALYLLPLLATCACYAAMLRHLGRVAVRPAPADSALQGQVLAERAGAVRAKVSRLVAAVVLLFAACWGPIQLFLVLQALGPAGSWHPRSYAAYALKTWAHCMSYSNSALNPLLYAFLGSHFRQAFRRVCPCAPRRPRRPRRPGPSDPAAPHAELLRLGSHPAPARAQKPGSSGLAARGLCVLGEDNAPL
Chain of Muscarinic acetylcholine receptor M1 (Homo sapiens) (P11229 whole entry, looked up): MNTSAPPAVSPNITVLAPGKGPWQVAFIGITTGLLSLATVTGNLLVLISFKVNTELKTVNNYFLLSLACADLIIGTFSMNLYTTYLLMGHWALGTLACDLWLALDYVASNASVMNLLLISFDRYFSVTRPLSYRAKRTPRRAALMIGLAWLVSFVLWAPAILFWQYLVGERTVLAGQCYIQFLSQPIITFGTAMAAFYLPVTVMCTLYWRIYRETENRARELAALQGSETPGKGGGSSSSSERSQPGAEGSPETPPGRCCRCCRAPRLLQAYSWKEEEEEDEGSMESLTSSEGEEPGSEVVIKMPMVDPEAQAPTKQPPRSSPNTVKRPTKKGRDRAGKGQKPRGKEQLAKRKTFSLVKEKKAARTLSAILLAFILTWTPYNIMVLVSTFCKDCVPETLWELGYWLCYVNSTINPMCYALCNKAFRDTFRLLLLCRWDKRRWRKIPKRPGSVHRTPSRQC
Chain of 5-hydroxytryptamine receptor 2A (Homo sapiens) (P28223 whole entry, looked up): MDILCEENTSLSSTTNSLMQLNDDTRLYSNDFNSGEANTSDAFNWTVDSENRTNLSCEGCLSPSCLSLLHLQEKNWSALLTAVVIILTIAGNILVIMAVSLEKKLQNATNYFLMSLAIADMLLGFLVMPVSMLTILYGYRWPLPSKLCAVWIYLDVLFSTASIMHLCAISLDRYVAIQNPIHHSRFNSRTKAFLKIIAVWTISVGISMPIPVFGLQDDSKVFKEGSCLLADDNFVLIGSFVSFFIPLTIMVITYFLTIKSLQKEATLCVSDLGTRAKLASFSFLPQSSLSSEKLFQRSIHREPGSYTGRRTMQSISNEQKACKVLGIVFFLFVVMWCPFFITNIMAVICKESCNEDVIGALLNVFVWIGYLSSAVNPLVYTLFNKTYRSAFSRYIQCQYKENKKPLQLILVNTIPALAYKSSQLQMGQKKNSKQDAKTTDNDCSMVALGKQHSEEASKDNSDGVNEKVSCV
Chain of Beta-2 adrenergic receptor (Homo sapiens) (P07550 whole entry, looked up): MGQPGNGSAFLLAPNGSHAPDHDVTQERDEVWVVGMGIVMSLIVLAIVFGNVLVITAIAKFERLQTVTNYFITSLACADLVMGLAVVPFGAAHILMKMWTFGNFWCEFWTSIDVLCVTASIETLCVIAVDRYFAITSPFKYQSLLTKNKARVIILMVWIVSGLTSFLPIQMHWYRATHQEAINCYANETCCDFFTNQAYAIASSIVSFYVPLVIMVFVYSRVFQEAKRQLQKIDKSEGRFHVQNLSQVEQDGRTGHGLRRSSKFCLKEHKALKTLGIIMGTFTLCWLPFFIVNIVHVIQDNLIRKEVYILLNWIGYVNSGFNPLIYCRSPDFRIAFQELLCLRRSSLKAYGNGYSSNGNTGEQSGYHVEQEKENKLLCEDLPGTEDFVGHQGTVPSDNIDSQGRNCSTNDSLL
Chain of D(2) dopamine receptor (Homo sapiens) (P14416 whole entry, looked up): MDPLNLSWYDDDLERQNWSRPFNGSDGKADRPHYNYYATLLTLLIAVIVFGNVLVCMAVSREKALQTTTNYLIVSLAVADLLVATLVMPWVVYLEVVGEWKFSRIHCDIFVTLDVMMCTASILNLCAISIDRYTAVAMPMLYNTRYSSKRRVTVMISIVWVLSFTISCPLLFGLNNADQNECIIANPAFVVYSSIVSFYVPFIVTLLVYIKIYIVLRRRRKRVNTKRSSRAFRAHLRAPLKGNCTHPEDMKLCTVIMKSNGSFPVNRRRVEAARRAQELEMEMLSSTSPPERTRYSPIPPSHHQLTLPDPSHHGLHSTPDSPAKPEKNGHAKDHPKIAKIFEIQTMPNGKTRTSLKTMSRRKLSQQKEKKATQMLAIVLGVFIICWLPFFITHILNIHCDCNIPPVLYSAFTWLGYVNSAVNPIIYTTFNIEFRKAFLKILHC

OCCCCCCO
inactive: [1] | [2] | [3] | [4] | [5] | [6] | [7] | [8] | [9] | [10] | [11] | [12] | [13] | [14] | [15] | [16] | [17]

O=c1c(-c2ccccc2)c1-c1ccccc1
inactive: [3] | [4] | [5] | [6] | [7] | [8] | [10] | [11] | [12] | [15] | [17]
active: [1] 1.19 µM | [2] 2.66 µM

CN(C)CCOCCN(C)CCO
inactive: [1] | [2] | [3] | [4] | [5] | [6] | [7] | [8] | [18] | [9] | [10] | [11] | [12] | [13] | [14] | [15] | [16] | [17]

CCCCCCCCCCOCC(O)CN (stereo not drawn)
inactive: [2] | [3] | [4] | [5] | [6] | [7] | [8] | [18] | [11] | [12] | [19] | [16] | [17]
active: [1] 37.6 µM | [9] 18.3 µM | [10] 9.52 µM

CN(C)CCCOc1nn(Cc2ccccc2)c2ccccc12
active: [15] 26.6 µM
inactive: [1] | [2] | [3] | [4] | [5] | [6] | [7] | [9] | [10] | [12] | [13] | [16] | [17]

CN1CCOC(c2ccccc2)c2ccccc2C1 (stereo not drawn)
inactive: [1] | [2] | [3] | [4] | [5] | [6] | [7] | [8] | [18] | [10] | [11] | [12] | [14] | [15] | [19] | [16] | [17]

CCCCCCCCCCCC[N+](C)(C)CCCCCCCCCCCC
active: [1] 24.3 µM | [8] 40.8 µM | [17] 43.3 µM
inactive: [2] | [3] | [4] | [5] | [6] | [7] | [9] | [10] | [11] | [15] | [16]

CCCC(=O)OCCC(C)C
inactive: [1] | [2] | [3] | [4] | [5] | [6] | [7] | [8] | [20] | [9] | [10] | [12] | [14] | [15] | [16] | [17]

Nc1ccc(S(=O)(=O)O)cc1
inactive: [1] | [2] | [3] | [4] | [5] | [6] | [7] | [8] | [18] | [9] | [10] | [12] | [13] | [14] | [15] | [16] | [17]

C=CC/C=C/C/C=C/C/C=C/C
inactive: [1] | [2] | [3] | [4] | [5] | [6] | [7] | [8] | [9] | [11] | [12] | [13] | [14] | [19] | [17]

COC[C@H](c1ccc(C(F)(F)F)cc1)N1CCN(C2(C)CCN(C(=O)c3c(C)ncnc3C)CC2)C[C@H]1C
active: [11] 5.16 µM
inactive: [1] | [2] | [3] | [4] | [5] | [6] | [8] | [20] | [18] | [9] | [10] | [12] | [19] | [16] | [17]

CCCCCCC(CO)CCCC (stereo not drawn)
inactive: [1] | [2] | [3] | [4] | [5] | [6] | [7] | [20] | [18] | [10] | [11] | [12] | [14] | [15] | [19] | [16] | [17]

CCCCCCC1CCCC(=O)O1 (stereo not drawn)
inactive: [1] | [2] | [3] | [4] | [5] | [6] | [7] | [8] | [20] | [10] | [11] | [12] | [15] | [16] | [17]

CCNC(=O)C(C)OC(=O)Nc1ccccc1 (stereo not drawn)
inactive: [1] | [2] | [3] | [4] | [5] | [6] | [7] | [8] | [18] | [9] | [10] | [11] | [12] | [13] | [14] | [16] | [17]

Cc1ccccc1N1C(=O)c2cc(S(N)(=O)=O)c(Cl)cc2NC1C (stereo not drawn)
inactive: [1] | [2] | [3] | [4] | [5] | [6] | [7] | [8] | [20] | [15] | [17]
